Experimental data from PubChem BioAssay (Tox21).
Results filed as inconclusive are left out. Unmarked numbers belong to inactive results. Activity calls are given as the source filed them. Calls come from the whole dose curve; as a rule, active = well fitted cell-killing curve with a large enough effect in the repeat runs; inconclusive = weak or mixed curves, or effect the other way; inactive = flat fitted curve, though single readings scatter.

experiment: qHTS assay to identify small molecule antagonists of the estrogen receptor alpha (ER-alpha) signaling pathway using the BG1 cell line in the presence of 0.1 nM 17-beta-estradiol - cell viability counter screen (AID 1259241); conditions: VM7Luc4E2 (BG1) viability, CellTiter-Fluor protease, 22 h, 0.1 nM estradiol agonist added; series mostly up to 92.4 µM; activity change, negative = cytotoxicity: at the top concentration; note: nearly all actives have a fitted effect of over 40% in size
Description: National Center for Advancing Translational Sciences [NCATS]
NIH Chemical Genomics Center [NCGC]
U.S. Environmental Protection Agency [EPA]
National Institutes of Environmental Health Sciences [NIEHS]
National Toxicology Program [NTP]
U.S. Food and Drug Administration [FDA]
Estrogen receptor (ER), a member of the nuclear hormone receptor plays an important role in development, metabolic homeostasis and reproduction. Two subtypes of ER, ER-alpha and ER-beta, have similar expression patterns with some uniqueness in both types. Endocrine disrupting chemicals (EDCs) and their interactions with steroid hormone receptors like ER causes disruption of normal endocrine function. Therefore, it is important to understand the effect of environmental chemicals in ER signaling pathway. For identifying ER antagonists, VM7Luc4E2 cell line was used to screen against Tox21 compound libraries.
VM7Luc4E2 cell line (provided by Denison MS, University of California) endogenously express full-length ER-alpha and is stably transfected with a plasmid containing four estrogen responsive elements (ERE) upstream of a luciferase reporter gene. The current screening for identification of ER-alpha inhibitors against Tox21 compound libraries used lower concentration (0.1 nM) of 17beta-Estradiol as a stimulator. The cytotoxicity of the Tox21 compound libraries against VM7Luc4E2 cell line was tested by measuring live-cell protease activity using CellTiter-Fluor assay in the same wells.
Tox21 Assay Protocol Summary:
VM7Luc4E2 cells were cultured in phenol red free assay medium containing 10% charcoal stripped FBS for 5 days prior to the assay. The cells were dispensed at 4,000 cells/well in 4 uL of assay medium into white wall/solid-bottom 1536-well plates (Corning Life Sciences, Corning, NY) using a Multidrop Combi (ThermoFisher Scientific, Waltham, MA) dispenser. After the assay plates were incubated at 37C and 5% CO2 for 24 hr, 23 nL of compounds dissolved in DMSO, positive controls or DMSO only was transferred to the assay plates by a Pintool station (Kalypsys, San Diego, CA). The transfer of compounds was followed by the addition of 1 uL of 0.1 nM (final concentration) agonist (17beta-Estradiol)/assay medium using a Flying Reagent Dispenser (FRD, Aurora Discovery, San Diego, CA). The plates were incubated at 37C and 5% CO2 for 22 hr. For cytotoxicity assay, 1 uL of CellTiter-Fluor reagent (Promega Corporation, Madison, WI) was added to each well using the FRD and after 30 min incubation at 37C and 5% CO2, The fluorescence intensity was measured using ViewLux plate reader (PerkinElmer, Shelton, CT).
% is set by controls: 0 for no effect and ±100 for the full control effect; potency is the fitted concentration of half-maximal effect.

For `COCC(C)N(C(=O)CCl)c1c(C)csc1C` (stereo not given), which “activity change, negative = cytotoxicity” value is on record?
The value was -10.5%.

With `N#CCc1ccccc1` as the compound, how does the “activity change, negative = cytotoxicity” value read?
Its value is 18.8%.

For `CS/C(C)=N/OC(=O)N(C)SN(C)C(=O)O/N=C(\C)SC`, which “activity change, negative = cytotoxicity” value is on record?
The value was -4.4%.

With `C#CCOC(C(=O)OCCN(C)C)(c1ccccc1)c1ccccc1` as the compound, how does the “activity change, negative = cytotoxicity” value read?
The value was -9.53% [at 42.5 µM].

For `O=C(O)c1ccccc1C(=O)Nc1cccc2ccccc12`, which “activity change, negative = cytotoxicity” value is on record?
The value was -17.2%.

Which “activity change, negative = cytotoxicity” value does the source give for `CC(C)O.CC(C)O.OCCN(CCO)CCO.OCCN(CCO)CCO.[Ti]` here?
The value was 1.78%.

For `O=Cc1ccc(Cl)cc1Cl`, which “activity change, negative = cytotoxicity” value is on record?
Its value is -10.9%.

With `CCOC(=O)C(Cl)C(C)=O` (stereo not given) as the compound, how does the “activity change, negative = cytotoxicity” value read?
The value was 1.36%.

Which “activity change, negative = cytotoxicity” value does the source give for `N#Cc1ccc(Cl)cc1` here?
Its value is 9.54%.

For `CC(Cl)Cl`, which “activity change, negative = cytotoxicity” value is on record?
The value was 17.1%.

For `CCCN(CCCl)c1c([N+](=O)[O-])cc(C(F)(F)F)cc1[N+](=O)[O-]`, which “activity change, negative = cytotoxicity” value is on record?
Its value is -2.32%.

Which “activity change, negative = cytotoxicity” value does the source give for `CNC(C)Cc1ccccc1OC` (stereo not given) here?
The value was -10.5% [at 42.5 µM].

For `O=C(NCc1cccnc1)Nc1ccc([N+](=O)[O-])cc1`, which “activity change, negative = cytotoxicity” value is on record?
Its value is 2.31%.

Which Potency does the source give for `CN(C)c1ccc(N(C)C)cc1` here?
Its Potency is 61.3 µM (active).

With `NC(=O)CI` as the compound, how does the “activity change, negative = cytotoxicity” value read?
Its value is -1.09%.

Which Potency does the source give for `Brc1ccc(Oc2ccccc2)cc1` here?
The Potency was “inactive”.

Which “activity change, negative = cytotoxicity” value does the source give for `CN1C(=O)NC(=O)C(C)(C2=CCCCC2)C1=O` (stereo not given) here?
Its value is 6.8% [at 42.5 µM].

For `O=C(CCl)c1ccc(Cl)cc1Cl`, which Potency is on record?
The Potency was “inactive”.

For `CC(C)N(C(=O)COc1nnc(C(F)(F)F)s1)c1ccc(F)cc1`, which “activity change, negative = cytotoxicity” value is on record?
The value was 0.208%.

With `CCOc1ccc(C(C)(C)COCc2cccc(Oc3ccccc3)c2)cc1` as the compound, how does the “activity change, negative = cytotoxicity” value read?
The value was 9.12%.

Which “activity change, negative = cytotoxicity” value does the source give for `NC(=O)C(Cl)(Cl)Cl` here?
Its value is 10.4%.

For `O=NN1CCNCC1`, which “activity change, negative = cytotoxicity” value is on record?
Its value is 0.764%.

With `O=C(NC(=O)c1c(F)cccc1F)Nc1cc(Cl)c(Oc2ncc(C(F)(F)F)cc2Cl)c(Cl)c1` as the compound, how does the “activity change, negative = cytotoxicity” value read?
Its value is -5.59%.

Which “activity change, negative = cytotoxicity” value does the source give for `ClP(Cl)(Cl)(Cl)Cl` here?
Its value is 5.43%.

Which “activity change, negative = cytotoxicity” value does the source give for `Clc1cccc2ccccc12` here?
Its value is 5.74%.

With `C=CC(C)=O` as the compound, how does the “activity change, negative = cytotoxicity” value read?
Its value is 9.47%.

Which “activity change, negative = cytotoxicity” value does the source give for `C=CC(=O)OCCCCO` here?
Its value is -7.97%.

Which “activity change, negative = cytotoxicity” value does the source give for `O=[Se]=O` here?
Its value is 6.34% [at 42.5 µM].

Which “activity change, negative = cytotoxicity” value does the source give for `Oc1ccc(Cl)c(Cl)c1Cl` here?
The value was -8.25%.

Which activity change, negative = cytotoxicity does the source give for `NCC(CC(=O)O)c1ccc(Cl)cc1` (stereo not given) here?
The activity change, negative = cytotoxicity was 0.211% [at 0.349 µM].

Which “activity change, negative = cytotoxicity” value does the source give for `Cc1ccccc1CCl` here?
Its value is 0.727%.

With `CC(=O)CCC(C)=O` as the compound, how does the “activity change, negative = cytotoxicity” value read?
Its value is -14.7%.

Which “activity change, negative = cytotoxicity” value does the source give for `NCCCNCCCN` here?
Its value is -7.39%.

With `CCOP(=O)(OCC)Oc1ccc([N+](=O)[O-])cc1` as the compound, how does the Potency read?
The Potency was “inactive”.

Which “activity change, negative = cytotoxicity” value does the source give for `c1ccc(C2CC2)c(OCC2=NCCN2)c1` here?
Its value is -2.62% [at 42.5 µM].

With `ClCc1cccc(Cl)c1` as the compound, how does the “activity change, negative = cytotoxicity” value read?
The value was 5.36% [at 42.5 µM].

With `COC(=O)C(Br)CBr` (stereo not given) as the compound, how does the “activity change, negative = cytotoxicity” value read?
Its value is 2.28%.

With `CC(C)(Cl)[N+](=O)[O-]` as the compound, how does the “activity change, negative = cytotoxicity” value read?
Its value is 0%.

With `CCCCCCC#N` as the compound, how does the “activity change, negative = cytotoxicity” value read?
Its value is 0.961%.

With `CCOP(=S)(OCC)Oc1cc(Cl)c(Br)cc1Cl` as the compound, how does the “activity change, negative = cytotoxicity” value read?
Its value is 15%.
